Structures are written as SMILES. Inconclusive results are not listed. Where a call stands in place of a potency, no number is given. The source made the active and inactive calls. Calls follow the shape of the dose curve; as a rule, active = well fitted curve in the direction sought with a large enough effect; inconclusive = small, poorly fitted or top-dose-only effect, or another doubt; inactive = no such curve, though single readings can be large; an effect the other way counts as inactive or inconclusive.

The nature of the first assay: Cell Viability - LYMP2-003 (AID 965).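 Also: cells exposed to compounds for 24 h before reading; nearly all actives have a fitted effect of over 50% in size.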 Also: potency is read from the fitted curve at half-maximal effect. The settings on record: LYMP2-003 lymphoblastoid cell viability; series mostly up to 92.2 µM. In outline:
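Human lymphoblastoid LYMP2-003 cells, 2500/well, exposed to compounds for 24 h at 37 C in complete medium. Viability read as intracellular ATP by CellTiter-Glo luminescence; AC50 from Hill-equation fits of qHTS concentration-response data.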
Regarding `Oc1ccccc1-c1ccccc1`, the Potency result is “inactive”.
For the molecule `Clc1ccc(COC(Cn2ccnc2)c2ccc(Cl)cc2Cl)cc1` (configuration not stated), the Potency result was “inactive”.
In the case of `Oc1ccc(Cl)cc1Cc1ccccc1`, the Potency entry was “inactive”.
On the same count and under the same terms, then `N[C@@H](Cc1ccc(N(CCCl)CCCl)cc1)C(=O)O`, with 31.6 µM (active).
Consider `OCCOc1ccccc1`, for which the Potency entry was “inactive”.
As to `NCC(O)c1ccc(O)cc1` (configuration not stated), the Potency entry was “inactive”.
On to `CCCC(C)(COC(N)=O)COC(=O)NC(C)C` (configuration not stated), for which the Potency result was “inactive”.
For the molecule `c1ccc2c(c1)Nc1ccccc1S2`, the Potency result is “inactive”.
On the same count and under the same terms, then `CCOP(=S)(OCC)Oc1cc(C)nc(C(C)C)n1`, with “inactive”; and `CNCC(O)c1ccc(O)cc1` (configuration not stated), with “inactive”.

A further assay in a line: Cell Viability - LYMP2-004 (AID 966). Also: nearly all actives have a fitted effect of over 65% in size. To be noted: LYMP2-004 lymphoblastoid cell viability, qHTS; series mostly up to 92.2 µM. The gist of the method:
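Viable-cell number estimated from ATP luminescence (CellTiter-Glo) in 2500 human lymphoblastoid cells/well after 24 hr at 37 C with compound. AC50 fitted to the standard Hill equation.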
Background: In qHTS, concentration-response curves come from the screen itself.
In the case of `Oc1ccccc1-c1ccccc1`, the Potency result was “inactive”.
Turning to `Oc1ccc(Cl)cc1Cc1ccccc1`, the Potency entry is “inactive”.
On to `OCCOc1ccccc1`, for which the Potency result is “inactive”.
With `NCC(O)c1ccc(O)cc1` (configuration not stated), the Potency entry is “inactive”.
Same read-out and setting: then `CCCC(C)(COC(N)=O)COC(=O)NC(C)C` (configuration not stated), with “inactive”.
For `c1ccc2c(c1)Nc1ccccc1S2`, the Potency entry is “inactive”.
In the case of `CCOP(=S)(OCC)Oc1cc(C)nc(C(C)C)n1`, the Potency entry was “inactive”.
As for `CNCC(O)c1ccc(O)cc1` (configuration not stated), the Potency entry is “inactive”.

Another assay can be described thus: Cell Viability - LYMP2-005 (AID 967). To be noted: LYMP2-005 lymphoblastoid cell viability; series mostly up to 92.2 µM. The gist of the method: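 Human lymphoblastoid LYMP2-005 cells, 2,500 per well in complete medium, rested 5 h at 37C then compound-treated 24 h at 37C. Intracellular ATP read by CellTiter-Glo luminescence after 30 min at room temperature; AC50 from Hill-equation fits of concentration-response data.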
In the case of `C[C@]12C/C(=C/O)C(=O)C[C@@H]1CC[C@@H]1[C@@H]2CC[C@@]2(C)[C@H]1CC[C@]2(C)O`, the Potency entry was “inactive”.
Same read-out and setting: the result for `Oc1ccccc1-c1ccccc1` reads “inactive”.
On the same count and under the same terms, then `Oc1ccc(Cl)cc1Cc1ccccc1`, with “inactive”; and `NCC(O)c1ccc(O)cc1` (configuration not stated), with “inactive”.
Consider `CCCC(C)(COC(N)=O)COC(=O)NC(C)C` (configuration not stated), for which the Potency entry was “inactive”.
`c1ccc2c(c1)Nc1ccccc1S2`: the Potency result is “inactive”.
Turning to `CCOP(=S)(OCC)Oc1cc(C)nc(C(C)C)n1`, the Potency result is “inactive”.
Take `CNCC(O)c1ccc(O)cc1` (configuration not stated): the Potency entry is “inactive”.

The next assay can be described thus: Cell Viability - LYMP2-009 (AID 968). Also: nearly all actives have a fitted effect of over 55% in size. Also: potency is read from the fitted curve at half-maximal effect. To be noted: LYMP2-009 lymphoblastoid cell viability; series mostly up to 92.2 µM.
On to `Oc1ccccc1-c1ccccc1`, for which the Potency result is “inactive”.
On to `Oc1ccc(Cl)cc1Cc1ccccc1`, for which the Potency result was “inactive”.
Same read-out and setting: then `N[C@@H](Cc1ccc(N(CCCl)CCCl)cc1)C(=O)O`, with 39.8 µM (active); and `OCCOc1ccccc1`, with “inactive”.
On to `NCC(O)c1ccc(O)cc1` (configuration not stated), for which the Potency result is “inactive”.
Still for that read-out and setting: then `CCCC(C)(COC(N)=O)COC(=O)NC(C)C` (configuration not stated), with “inactive”; and `c1ccc2c(c1)Nc1ccccc1S2`, with “inactive”.
Same read-out and setting: then `CCOP(=S)(OCC)Oc1cc(C)nc(C(C)C)n1`, with “inactive”; and `CNCC(O)c1ccc(O)cc1` (configuration not stated), with “inactive”.

The nature of a further assay: Cell Viability - LYMP2-011 (AID 969). Also: nearly all actives have a fitted effect of over 60% in size. Also: potency is read from the fitted curve at half-maximal effect. The settings on record: LYMP2-011 lymphoblastoid cells viability; series mostly up to 92.2 µM. In outline: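 Cells seeded at 2500 per well rest 5 hr before compound addition, then incubate 24 hr at 37 C. CellTiter-Glo reagent is added for 30 min at room temperature before luminescence detection.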
Take `Oc1ccccc1-c1ccccc1`: the Potency entry was “inactive”.
On to `Clc1ccc(COC(Cn2ccnc2)c2ccc(Cl)cc2Cl)cc1` (configuration not stated), for which the Potency is 79.4 µM (active).
On the same count and under the same terms, then `Oc1ccc(Cl)cc1Cc1ccccc1`, with “inactive”.
On to `N[C@@H](Cc1ccc(N(CCCl)CCCl)cc1)C(=O)O`, for which the Potency was 39.8 µM (active).
Turning to `OCCOc1ccccc1`, the Potency result was “inactive”.
Still for that read-out and setting: the result for `NCC(O)c1ccc(O)cc1` (configuration not stated) reads “inactive”; that for `CCCC(C)(COC(N)=O)COC(=O)NC(C)C` (configuration not stated), “inactive”.
For the molecule `c1ccc2c(c1)Nc1ccccc1S2`, the Potency result is “inactive”.
On to `CCOP(=S)(OCC)Oc1cc(C)nc(C(C)C)n1`, for which the Potency result is “inactive”.
For `CNCC(O)c1ccc(O)cc1` (configuration not stated), the Potency result was “inactive”.

A short description of the next assay: Cell Viability - LYMP2-013 (AID 970). Also: nearly all actives have a fitted effect of over 55% in size. Also: potency is read from the fitted curve at half-maximal effect. The settings on record: LYMP2-013 lymphoblastoid cells viability; series mostly up to 92.2 µM. In outline:
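In complete culture medium, human lymphoblastoid cells were dosed for 24 hr at 37 C, with tetraoctylammonium bromide (6.4pM to 92 uM) as positive control. Viability reflects luciferase-based ATP signal; AC50 derived from concentration-response curves.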
Turning to `Oc1ccccc1-c1ccccc1`, the Potency result is “inactive”.
Turning to `Oc1ccc(Cl)cc1Cc1ccccc1`, the Potency entry was “inactive”.
Consider `N[C@@H](Cc1ccc(N(CCCl)CCCl)cc1)C(=O)O`, for which the Potency was 39.8 µM (active).
For `OCCOc1ccccc1`, the Potency result is “inactive”.
On to `NCC(O)c1ccc(O)cc1` (configuration not stated), for which the Potency result is “inactive”.
Take `CCCC(C)(COC(N)=O)COC(=O)NC(C)C` (configuration not stated): the Potency result was “inactive”.
On the same count and under the same terms, the result for `c1ccc2c(c1)Nc1ccccc1S2` reads “inactive”; that for `CCOP(=S)(OCC)Oc1cc(C)nc(C(C)C)n1`, “inactive”; that for `CNCC(O)c1ccc(O)cc1` (configuration not stated), “inactive”.

The nature of a further assay: Cell Viability - LYMP2-015 (AID 971). Also: nearly all actives have a fitted effect of over 55% in size. Also: potency is read from the fitted curve at half-maximal effect. To be noted: LYMP2-015 lymphoblastoid cell viability; series mostly up to 92.2 µM. The gist of the method: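 AC50 values reflect Hill-model fits of ATP-based luminescence (CellTiter-Glo) from a human lymphoblastoid line, 2500 cells/well, treated 24 hr at 37 C.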
For the molecule `Oc1ccccc1-c1ccccc1`, the Potency entry was “inactive”.
On the same count and under the same terms, then `Clc1ccc(COC(Cn2ccnc2)c2ccc(Cl)cc2Cl)cc1` (configuration not stated), with “inactive”; and `Oc1ccc(Cl)cc1Cc1ccccc1`, with “inactive”.
As to `N[C@@H](Cc1ccc(N(CCCl)CCCl)cc1)C(=O)O`, the Potency was 31.6 µM (active).
Regarding `OCCOc1ccccc1`, the Potency entry was “inactive”.
On to `NCC(O)c1ccc(O)cc1` (configuration not stated), for which the Potency result was “inactive”.
In the case of `CCCC(C)(COC(N)=O)COC(=O)NC(C)C` (configuration not stated), the Potency entry is “inactive”.
On the same count and under the same terms, the result for `c1ccc2c(c1)Nc1ccccc1S2` reads “inactive”; that for `CCOP(=S)(OCC)Oc1cc(C)nc(C(C)C)n1`, “inactive”.
As to `CNCC(O)c1ccc(O)cc1` (configuration not stated), the Potency result is “inactive”.

The nature of the next assay: Cell Viability - LYMP2-017 (AID 972). Also: nearly all actives have a fitted effect of over 55% in size. Also: potency is read from the fitted curve at half-maximal effect. To be noted: LYMP2-017 lymphoblastoid cell viability; series mostly up to 92.2 µM. The gist of the method: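 In this qHTS format, lymphoblastoid cells in complete medium receive test compound for a day at 37 C before ATP content is quantified by luciferase luminescence. Reported AC50 figures come from standard Hill-equation curve fitting.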
With `Oc1ccccc1-c1ccccc1`, the Potency entry is “inactive”.
For the molecule `Oc1ccc(Cl)cc1Cc1ccccc1`, the Potency result was “inactive”.
Still for that read-out and setting: then `N[C@@H](Cc1ccc(N(CCCl)CCCl)cc1)C(=O)O`, with 39.8 µM (active); and `OCCOc1ccccc1`, with “inactive”; and `NCC(O)c1ccc(O)cc1` (configuration not stated), with “inactive”.
Turning to `CCCC(C)(COC(N)=O)COC(=O)NC(C)C` (configuration not stated), the Potency entry is “inactive”.
`c1ccc2c(c1)Nc1ccccc1S2`: the Potency result was “inactive”.
Still for that read-out and setting: the result for `CCOP(=S)(OCC)Oc1cc(C)nc(C(C)C)n1` reads “inactive”; that for `CNCC(O)c1ccc(O)cc1` (configuration not stated), “inactive”.

Another assay can be described thus: Cell Viability - LYMP2-019 (AID 973). Also: nearly all actives have a fitted effect of over 55% in size. Also: potency is read from the fitted curve at half-maximal effect. To be noted: LYMP2-019 lymphoblastoid cell line viability; series mostly up to 92.2 µM. In outline: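 AC50 values come from Hill-equation modelling of qHTS concentration-response curves, where viability is measured as luciferase-based ATP luminescence in the lymphoblastoid line after 24 hr compound exposure in complete culture medium.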
For `Oc1ccccc1-c1ccccc1`, the Potency result is “inactive”.
As for `Oc1ccc(Cl)cc1Cc1ccccc1`, the Potency result was “inactive”.
For `N[C@@H](Cc1ccc(N(CCCl)CCCl)cc1)C(=O)O`, the Potency was 39.8 µM (active).
Still for that read-out and setting: then `OCCOc1ccccc1`, with “inactive”; and `NCC(O)c1ccc(O)cc1` (configuration not stated), with “inactive”.
Consider `CCCC(C)(COC(N)=O)COC(=O)NC(C)C` (configuration not stated), for which the Potency entry is “inactive”.
As for `c1ccc2c(c1)Nc1ccccc1S2`, the Potency entry is “inactive”.
Turning to `CCOP(=S)(OCC)Oc1cc(C)nc(C(C)C)n1`, the Potency result is “inactive”.
`CNCC(O)c1ccc(O)cc1` (configuration not stated): the Potency result was “inactive”.

The nature of the next assay: Cell Viability - LYMP2-021 (AID 974). Also: potency is read from the fitted curve at half-maximal effect. The settings on record: LYMP2-021 lymphoblastoid cells viability; series mostly up to 92.2 µM. The gist of the method:
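In qHTS format, compounds are tested against 2500 lymphoblastoid cells per well for 24 h; viable cell number is inferred from ATP-driven luciferase light, and Hill-equation fitting yields AC50 values.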
In the case of `C[C@]12C/C(=C/O)C(=O)C[C@@H]1CC[C@@H]1[C@@H]2CC[C@@]2(C)[C@H]1CC[C@]2(C)O`, the Potency is 63.1 µM (active).
On to `Oc1ccccc1-c1ccccc1`, for which the Potency result was “inactive”.
`Oc1ccc(Cl)cc1Cc1ccccc1`: the Potency result was “inactive”.
For `N[C@@H](Cc1ccc(N(CCCl)CCCl)cc1)C(=O)O`, the Potency is 39.8 µM (active).
In the case of `OCCOc1ccccc1`, the Potency result was “inactive”.
On the same count and under the same terms, the result for `NCC(O)c1ccc(O)cc1` (configuration not stated) reads “inactive”; that for `CCCC(C)(COC(N)=O)COC(=O)NC(C)C` (configuration not stated), “inactive”; that for `c1ccc2c(c1)Nc1ccccc1S2`, “inactive”.
As to `CCOP(=S)(OCC)Oc1cc(C)nc(C(C)C)n1`, the Potency entry was “inactive”.
On to `CNCC(O)c1ccc(O)cc1` (configuration not stated), for which the Potency result is “inactive”.
